# In the library only some 3.6% were active in any assay of this set; here they are far more common.
# NadD inh – blocks S. aureus nicotinate mononucleotide adenylyltransferase; inhibition, % at 20 µM; 360,000 compounds, 0.78% hits; purified NadD enzyme, colorimetric absorbance read-out; in the data active = inhibition above about 26%
# FAS TE block – inhibitors of human fatty acid synthase thioesterase domain | P49327 | recombinant FAS-TE, OMFH fluorogenic substrate, fluorescence endpoint | inhibition, % at 15 µM | 360,000 compounds, 0.67% hits | AID 602261;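 active = compounds whose normalised, plate-corrected inhibition of enzyme fluorescence in the single-dose primary screen is 50% or more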;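 also: 0% = DMSO with enzyme and 100% = substrate without enzyme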
# CRFBP-R2 block – blocks CRF-induced signaling of the CRF-BP/CRF-R2 complex; HEK293 CRF-R2/CRF-BP, CRF-induced calcium fluorescence; inhibition, % at 11.8 µM; 350,000 compounds, 0.59% hits; AID 588475;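 active = inhibition of the ligand-induced calcium signal above about 50% at the single tested concentration, limit read from the data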
# CendR NRP1 mod – NRP-1/CendR interaction modulation | inhibition, % at 25 µM | FAM-RPARPAR peptide binding to NRP-1, fluorescence polarization | O14786 | 360,000 compounds, 0.85% hits;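 active = inhibition or corrected inhibition above about 18%, plus a signal ratio from 0.5 to 1.5, limit read from the data, passing the limit was not always enough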
# Myeloid diff 2 – promotes myeloid progenitor differentiation; ER-HoxA9 myeloid progenitors, lysozyme-GFP differentiation, flow cytometry; calls only at 10 µM; 360,000 compounds, 1% hits; AID 624256;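 active = normalized GFP-positive differentiation at or above the plate's own cutoff, the solvent-only control mean plus 3 SD; inconclusive = no clear call, values can overlap the other calls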;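 also: cells exposed to compound for four days before flow analysis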
# Starred values were filed as active, the others as inactive; i = inactive; ? = inconclusive; . = not tested or not shown; + = active, no number.
SMILES,NadD inh,FAS TE block,CRFBP-R2 block,CendR NRP1 mod,Myeloid diff 2
COc1ccc(CCN(C)c2ccc(S(=O)(=O)N3CCCC3)cn2)cc1OC,-1.7,2.7,1.2,3.6,i
COc1cccc(-c2oc3c(c2C#CCCO)C(O)CCC3)c1 (stereo not drawn),0.3,-4.1,.,0.3,i
Cc1ccccc1NC(=O)c1ccc2c(c1)CCN2S(C)(=O)=O,-10.2,-0.3,8.0,-1.2,i
O=c1c2cn[nH]c2nc(SCc2ccccc2F)n1-c1ccc(Br)cc1,4.4,-88.3,9.5,25.5*,i
CSC(=S)NN=C(C)c1cccc(C)n1,2.0,2.5,-6.1,26.7*,.
CC(C)C(NC=C1C(=O)OC(C)(C)OC1=O)C(=O)O (stereo not drawn),-2.1,-9.0,-2.9,-2.7,i
CCOc1ccc(S(=O)(=O)n2cc(F)c(=O)[nH]c2=O)cc1,-1.8,-6.2,9.7,-0.2,+
Cc1ccc(C(=O)N2CCN(c3ccc(C(F)(F)F)cn3)CC2)cc1,-4.2,2.5,11.6,0.9,i
CCc1ccc(/C=C/C(=O)C2C(=O)c3ccccc3C2=O)cc1,27.0,3.0,-5.3,-62.3,+
CN(CC(=O)NNC(=O)c1cccnc1)S(=O)(=O)c1cc(Cl)ccc1Cl,-1.5,-4.3,-2.9,39.7*,i
CC(=O)N1N=C(c2ccc(C)cc2)CC1c1ccc2c(c1)OCO2 (stereo not drawn),-6.3,9.9,-5.6,-4.0,i
COc1cc2c(cc1OC)C1=CC(=O)C(=O)N1C(C)(C)C2,3.2,-4.4,2.0,-35.2,+
COc1cccc(CNC(=O)COC(=O)C23CC4CC(CC(Cl)(C4)C2)C3)c1,-3.3,-0.7,-6.9,0.9,i
O=C(Nc1nnc(S(=O)(=O)Nc2ccccc2)s1)c1ccccc1Cl,-4.9,-2.4,75.9*,-19.0,i
Cc1cc(NC(=O)C(C)SCC(=O)N(C)CC(=O)Nc2ccccc2C(F)(F)F)no1 (stereo not drawn),4.8,-9.5,3.4,-4.1,i
COc1ccccc1-c1c(C)nn2c(N3CCN(c4ccccc4OC)CC3)cc(C)nc12,-2.1,20.2,67.9*,3.1,i
O=C(Nc1ccccc1Cc1ccccc1)c1ccccc1NS(=O)(=O)c1ccc(Cl)s1,22.1,40.0,104.8*,-7.6,i
COC(=O)Cn1nnnc1-c1nc2cc(C)c(C)cc2[nH]c1=O,3.6,-10.2,.,-8.2,i
COCCCN1C(=O)C(CC(=O)NC2CC2)CC(C(=O)N(C(C)C)C(C)C)=C1C (stereo not drawn),0.3,-11.3,.,2.3,i
Cc1ccc(-n2c(C)cc3c2CC(C)(C)CC3=O)cc1C,7.9,6.3,-0.6,-0.5,i
CC(O)C(NC=C1C(=O)OC(C)(C)OC1=O)C(=O)O (stereo not drawn),2.6,-7.6,4.3,29.2*,i
COc1ccc(NS(=O)(=O)c2csc(C(=O)N3CCCC3)c2)c(OC)c1,-4.8,-4.5,4.7,19.1*,i
O=C(NCC(=O)N1CCN(c2ccccc2)CC1)c1ccco1,2.3,-3.2,-20.4,26.7*,i
COc1ccc(COc2cc(-c3cccc(OC)c3)nc3ccc(NC(C)=O)cc23)cc1,-5.6,-14.4,-6.8,27.3*,i
CCC(=O)NN1CCN(c2ccncc2S(=O)(=O)N2CCCCC2)CC1,0.7,-3.1,-3.3,13.2,i
SMILES,NadD inh,FAS TE block,CRFBP-R2 block,CendR NRP1 mod,Myeloid diff 2
CCCN(CC(=O)Nc1ccccc1OC)C(=O)c1nc2nc(C)ccn2n1,-4.5,-10.1,-1.7,8.3,i
Cc1ccc(S(=O)(=O)/N=C2\C=C(Nc3cccc(C(=O)O)c3)C(=O)c3ccccc32)c(C)c1,7.1,13.7,66.0*,37.5*,i
CC1CCCCC1NC(=O)CCCn1c(=S)[nH]c2ccsc2c1=O (stereo not drawn),4.1,2.3,-10.2,10.2,i
CC(C)Oc1ccc(S(=O)(=O)N2CCOCC2)cc1NC(=O)CSc1nnc(C2CC2)n1C,0.1,-9.8,-1.5,-7.3,i
O=C(c1ccc(Cn2c(=O)[nH]c3ccccc3c2=O)cc1)N1CCN(c2ccc(Cl)cc2)CC1,13.3,9.3,4.3,25.3*,i
O=C(Nc1ccccc1)c1ccccc1OCc1cccc([N+](=O)[O-])c1,-2.6,29.3,53.3*,3.9,i
CCc1ccc(/C=N/NC(=O)c2cc(-c3ccccc3OC)nc3ccccc23)s1,27.8,25.3,8.4,-0.8,i

# Compound activity (PubChem)
